{"source": "PubChem BioAssay (NCI)", "note": "Values joined by “and” are separate entries in the source; they are usually repeats but may differ in a detail not shown here. Equal entries are not always repeated. This is part of a sample that, as a whole, favours compounds with a hit. Of some 79,000 tested, about 15% had one in any assay. A number with no mark means an inactive call. Active and inactive are the calls of the source. No stated cut-off is given here; in the data, active means growth inhibition above about 70%; inactive means the rest.", "data": [{"assay": "NCI Yeast Anticancer Drug Screen. Data for the sgs1 mgt1 strain (AID 161);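 further: 0% = growth of cultures given vehicle only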", "conditions": "S. cerevisiae sgs1 mgt1 strain, at 50.0 µM (retest, dose inferred, filed as 5.0), stronger effect = higher value", "in_short": "(§1)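 Genetically altered yeast, compound exposure, growth inhibition relative to vehicle.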", "values": [{"smiles": "Cc1[nH]nc(-c2cccnc2)c1N=NN1CCOCC1", "growth inhibition": "98% (active)"}, {"smiles": "CC1CCC2(CC1)NC1=C(CC(C)CC1)C1=C2CC(C)CC1", "note": "(configuration not stated)", "growth inhibition": "27%"}, {"smiles": "CN(C)CC(CN1CCCC1)C(=O)c1ccccc1", "note": "(configuration not stated)", "growth inhibition": "32%"}, {"smiles": "COc1ccc(/C(Cl)=C(/c2ccc(O)cc2)c2ccc(OCCN(C)C)cc2)cc1", "growth inhibition": "42%"}, {"smiles": "CCCCCC(Oc1ccc(Cl)cc1)C(=O)O", "note": "(configuration not stated)", "growth inhibition": "85% (active)"}, {"smiles": "N#CSC#CCCC#CSC#N", "growth inhibition": "100% (active)"}, {"smiles": "COc1cc2c(c(C3C(=O)N(C)c4ccc(Br)cc43)c1OC)OCO2", "note": "(configuration not stated)", "growth inhibition": "10%"}, {"smiles": "c1ccc(-c2cc(CN3CCOCC3)c(-c3ccccc3)o2)cc1", "growth inhibition": "99% (active)"}, {"smiles": "CC(=O)Nc1c([N+](=O)[O-])cc2c3c(cccc13)C=C2", "growth inhibition": "56%"}, {"smiles": "CCOc1nc(N)nc(C)c1N=Nc1ccc(Br)cc1", "growth inhibition": "72% (active)"}, {"smiles": "C=CC1(NC(=O)c2ccccc2)CCC(C(C)(C)C)CC1", "note": "(configuration not stated)", "growth inhibition": "94% (active)"}, {"smiles": "Cc1cccc2ccc3cc(CC(=O)O)c4cccc(C)c4c3c12", "growth inhibition": "99% (active)"}, {"smiles": "CCCCSc1nc2c([nH]1)c(=S)n(C)c(=S)n2C", "growth inhibition": "67%"}, {"smiles": "COC(=O)c1ccccc1CC(Cc1ccc2c(c1)CCC2)C(=O)OC", "note": "(configuration not stated)", "growth inhibition": "20%"}, {"smiles": "CCC(C)Sc1nc2c([nH]1)c(=S)n(C)c(=O)n2C", "note": "(configuration not stated)", "growth inhibition": "-19%"}, {"smiles": "O=S(=O)(c1ccc(NC(=S)NCc2ccncc2)cc1)N1CCCCC1", "growth inhibition": "-13%"}, {"smiles": "COc1ccccc1/C=C1\\NC(=S)N(/C=C2\\C(=O)Oc3ccccc3C2=O)C1=O", "growth inhibition": "38%"}, {"smiles": "CC12C(=O)OC(=O)C1C1c3ccccc3C2c2ccccc21", "note": "(configuration not stated)", "growth inhibition": "90% (active)"}, {"smiles": "CCOC(=O)C(F)C(Br)C(=O)OCC", "note": "(configuration not stated)", "growth inhibition": "100% (active)"}, {"smiles": "CCCCCCCCCCCCCCCCC/C=N\\NC(=O)CCCC(=O)N/N=C/CCCCCCCCCCCCCCCCC", "growth inhibition": "-3%"}, {"smiles": "CC(C(=O)NN)C(O)C(C)(C)O", "note": "(configuration not stated)", "growth inhibition": "3%"}, {"smiles": "COC(=O)C1C2CC3c4[nH]c5cc(OC)c(Br)cc5c4CCN3CC2CC(OC(=O)c2cc(OC)c(OC)c(OC)c2)C1OC", "note": "(configuration not stated)", "growth inhibition": "82% (active)"}, {"smiles": "CCCN(CCC)C(=S)N/N=C/c1cccc(C)n1", "growth inhibition": "98% (active)"}, {"smiles": "Cc1cccc2c1Oc1ccccc1C2N1C(=O)/C(=C/c2cccs2)SC1=S", "note": "(configuration not stated)", "growth inhibition": "28%"}, {"smiles": "COc1ccc(OC(C)=O)c2c1CCC=CC2=O", "growth inhibition": "93% (active)"}, {"smiles": "COC(=O)CSc1nc2[nH]c(SC)c(C(N)=O)c2c(=O)n1-c1ccccc1", "growth inhibition": "-7%"}, {"smiles": "O=C(Nc1ccc(Cl)c(Cl)c1Cl)Oc1c(Cl)c(Cl)c(Cl)c(Cl)c1Cl", "growth inhibition": "99% (active)"}, {"smiles": "COc1ccc(CCCC(=O)O)c2c(OC)cccc12", "growth inhibition": "62%"}, {"smiles": "FC(F)(F)c1ccc(Nc2ccc(C(F)(F)F)cc2)cc1", "growth inhibition": "100% (active)"}, {"smiles": "O=C(c1ccccc1)C(Br)CCCC(Br)C(=O)c1ccccc1", "note": "(configuration not stated)", "growth inhibition": "81% (active)"}, {"smiles": "CC1(C)c2ccccc2Cc2cc3ccccc3nc21", "growth inhibition": "97% (active)"}, {"smiles": "COc1ccc2c(c1)[n+]([O-])c(-c1ccc(Cl)c(Cl)c1)c(N)[n+]2[O-]", "growth inhibition": "99% (active)"}]}, {"assay": "NCI Yeast Anticancer Drug Screen. Data for the sgs1 mgt1 strain (AID 161)", "conditions": "S. cerevisiae sgs1 mgt1 strain, at 50.0 µM, stronger effect = higher value", "in_short": "as §1", "values": [{"smiles": "Cc1[nH]nc(-c2cccnc2)c1N=NN1CCOCC1", "growth inhibition": "96% (active)"}, {"smiles": "CC1CCC2(CC1)NC1=C(CC(C)CC1)C1=C2CC(C)CC1", "note": "(configuration not stated)", "growth inhibition": "-21.9%"}, {"smiles": "CN(C)CC(CN1CCCC1)C(=O)c1ccccc1", "note": "(configuration not stated)", "growth inhibition": "66.5%"}, {"smiles": "COc1ccc(/C(Cl)=C(/c2ccc(O)cc2)c2ccc(OCCN(C)C)cc2)cc1", "growth inhibition": "92.3% (active)"}, {"smiles": "CCCCCC(Oc1ccc(Cl)cc1)C(=O)O", "note": "(configuration not stated)", "growth inhibition": "80.2% (active)"}, {"smiles": "N#CSC#CCCC#CSC#N", "growth inhibition": "94.2% (active)"}, {"smiles": "COc1cc2c(c(C3C(=O)N(C)c4ccc(Br)cc43)c1OC)OCO2", "note": "(configuration not stated)", "growth inhibition": "11.3%"}, {"smiles": "c1ccc(-c2cc(CN3CCOCC3)c(-c3ccccc3)o2)cc1", "growth inhibition": "57.9%"}, {"smiles": "CC(=O)Nc1c([N+](=O)[O-])cc2c3c(cccc13)C=C2", "growth inhibition": "9.8%"}, {"smiles": "CCOc1nc(N)nc(C)c1N=Nc1ccc(Br)cc1", "growth inhibition": "22.2%"}, {"smiles": "C=CC1(NC(=O)c2ccccc2)CCC(C(C)(C)C)CC1", "note": "(configuration not stated)", "growth inhibition": "43.6%"}, {"smiles": "Cc1cccc2ccc3cc(CC(=O)O)c4cccc(C)c4c3c12", "growth inhibition": "99.8% (active)"}, {"smiles": "CC(=O)OC1COC(SC(=N)N)C(OC(C)=O)C1OC(C)=O", "note": "(configuration not stated)", "growth inhibition": "27.9% and 22.1% and 24.4%"}, {"smiles": "CCCCSc1nc2c([nH]1)c(=S)n(C)c(=S)n2C", "growth inhibition": "55.5%"}, {"smiles": "COC(=O)c1ccccc1CC(Cc1ccc2c(c1)CCC2)C(=O)OC", "note": "(configuration not stated)", "growth inhibition": "29.6%"}, {"smiles": "CCC(C)Sc1nc2c([nH]1)c(=S)n(C)c(=O)n2C", "note": "(configuration not stated)", "growth inhibition": "96.7% (active)"}, {"smiles": "O=S(=O)(c1ccc(NC(=S)NCc2ccncc2)cc1)N1CCCCC1", "growth inhibition": "10.7%"}, {"smiles": "Nc1ccc(S(=O)(=O)O)c2ccccc12", "growth inhibition": "-10.4% and -28.8% and 7.35%"}, {"smiles": "COc1ccccc1/C=C1\\NC(=S)N(/C=C2\\C(=O)Oc3ccccc3C2=O)C1=O", "growth inhibition": "73% (active)"}, {"smiles": "CC12C(=O)OC(=O)C1C1c3ccccc3C2c2ccccc21", "note": "(configuration not stated)", "growth inhibition": "89.3% (active)"}, {"smiles": "CSc1ccccc1C(=O)O", "growth inhibition": "-10.4% and -1.2% and 31.2%"}, {"smiles": "CCOC(=O)C(F)C(Br)C(=O)OCC", "note": "(configuration not stated)", "growth inhibition": "91.5% (active)"}, {"smiles": "CCCCCCCCCCCCCCCCC/C=N\\NC(=O)CCCC(=O)N/N=C/CCCCCCCCCCCCCCCCC", "growth inhibition": "98% (active)"}, {"smiles": "CC(C(=O)NN)C(O)C(C)(C)O", "note": "(configuration not stated)", "growth inhibition": "-7.4%"}, {"smiles": "COC(=O)C1C2CC3c4[nH]c5cc(OC)c(Br)cc5c4CCN3CC2CC(OC(=O)c2cc(OC)c(OC)c(OC)c2)C1OC", "note": "(configuration not stated)", "growth inhibition": "86.2% (active)"}, {"smiles": "OCC(O)C(O)C(O)C(O)CNCC(O)C(O)C(O)C(O)CO", "note": "(configuration not stated)", "growth inhibition": "12.8% and 14.3% and -2.5%"}, {"smiles": "CCCN(CCC)C(=S)N/N=C/c1cccc(C)n1", "growth inhibition": "92.8% (active)"}, {"smiles": "Cc1cccc2c1Oc1ccccc1C2N1C(=O)/C(=C/c2cccs2)SC1=S", "note": "(configuration not stated)", "growth inhibition": "88% (active)"}, {"smiles": "COc1ccc(OC(C)=O)c2c1CCC=CC2=O", "growth inhibition": "61.3%"}, {"smiles": "Cc1ccc(S(=O)(=O)OCC(O)C(O)COS(=O)(=O)c2ccc(C)cc2)cc1", "note": "(configuration not stated)", "growth inhibition": "25.3% and -27.6% and -5.9%"}, {"smiles": "COC(=O)CSc1nc2[nH]c(SC)c(C(N)=O)c2c(=O)n1-c1ccccc1", "growth inhibition": "7.25%"}, {"smiles": "NCC(=O)NC(CO)C(=O)O", "note": "(configuration not stated)", "growth inhibition": "-12.2% and -2.65% and -3.75%"}, {"smiles": "O=C(Nc1ccc(Cl)c(Cl)c1Cl)Oc1c(Cl)c(Cl)c(Cl)c(Cl)c1Cl", "growth inhibition": "99.6% (active)"}, {"smiles": "COC1OC2COC(c3ccccc3)OC2C(O)C1O", "note": "(configuration not stated)", "growth inhibition": "-3.35% and 7.95% and 0.55%"}, {"smiles": "COc1ccc(CCCC(=O)O)c2c(OC)cccc12", "growth inhibition": "60.8%"}, {"smiles": "FC(F)(F)c1ccc(Nc2ccc(C(F)(F)F)cc2)cc1", "growth inhibition": "99.6% (active)"}, {"smiles": "O=C(c1ccccc1)C(Br)CCCC(Br)C(=O)c1ccccc1", "note": "(configuration not stated)", "growth inhibition": "96% (active)"}, {"smiles": "CC1(C)c2ccccc2Cc2cc3ccccc3nc21", "growth inhibition": "90.2% (active)"}, {"smiles": "OC(c1ccccc1)C(O)c1ccccc1", "note": "(configuration not stated)", "growth inhibition": "4.4% and 1.85% and 11.1%"}, {"smiles": "COc1ccc2c(c1)[n+]([O-])c(-c1ccc(Cl)c(Cl)c1)c(N)[n+]2[O-]", "growth inhibition": "99.7% (active)"}]}]}
